High-throughput results as filed in PubChem.
Sm TGR block: S. mansoni TGR enzyme inhibition. 360,000 compounds, 3% hits. Potency, µM (doses to about 114 µM), for inactives: at the highest dose activity change, negative = inhibition, most hits filed as inhibitors. purified TGR, DTNB reduction, TNB absorbance 405 nm. Q962Y6; note: nearly all actives have a fitted effect of over 60% in size
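First, TGR (20 nM dispensed) and NADPH were mixed with compound. Second, a 15 min room-temperature incubation followed. Third, further NADPH and then DTNB were added to start the reaction. Finally, TNB absorbance was monitored kinetically.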
FMDV inh: antivirals against foot and mouth disease virus; FMDV antiviral cell-based qHTS; 410,000 compounds, 1.2% hits; AID 1159524; Potency, µM (highest dose often 57.9 µM), for the others: at the top dose activity change, negative = inhibition, most hits filed as inhibitors; calls by dose curve; tested in HEK293T cells; note: read-out not given here; nearly all actives have a fitted effect of over 45% in size
Tb PYK inh: T. brucei pyruvate kinase inhibition; 410,000 compounds, 0.12% hits; Q57TT1; AID 624173; Potency, µM (doses to about 76.8 µM), for inactives: at the top dose activity, negative = inhibition, most hits filed as inhibitors; TbPYK enzyme, Kinase-Glo Plus ATP luminescence, 45 min; note: nearly all actives have a fitted effect of over 50% in size
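Screened from lowest to highest concentration, compounds were pinned into TbPYK/substrate mixtures, and ADP (130 uM final) was added. Plates sat at room temperature for 45 min prior to Kinase-Glo Plus detection by luminescence.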
RE007 growth inh: less growth of the S. pombe RE007 Vpr strain; AID 651644; Potency, µM (top dose mostly 92.2 µM), without a hit: top-dose activity change, negative = less growth, usual class: inhibitors; S. pombe RE007 Vpr strain, BacTiter-Glo ATP luminescence, 24 h; 360,000 compounds, 0.21% hits; active = well fitted falling curve with a large enough effect; inconclusive = small, poorly fitted or top-dose-only effect; inactive = no such curve, though single readings can be large or run the other way; note: nearly all actives have a fitted effect of over 50% in size
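Fission yeast RE007 carrying one integrated HIV-1 vpr copy, seeded at OD 0.01 in PMG+AL medium with 23 nL pinned compound. Grown 24 h at 30 degrees; viability read by BacTiter-Glo luminescence after 5 min.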
Numbers without * were called inactive; ? = inconclusive; nt = no result given; [ ] = another dose, or the depositor's remark. Rows were chosen to be rich in hits. Some 3.7% of all compounds tested hit in one or more screens of this group. Unless noted, calls come from the whole dose curve; as a rule, active = well fitted curve in the direction sought with a large enough effect; inconclusive = small, poorly fitted or top-dose-only effect, or another doubt; inactive = no such curve, though single readings can be large; an effect the other way counts as inactive or inconclusive. % is set by controls: 0 for no effect and ±100 for the full control effect; potency is the fitted concentration of half-maximal effect.

SMILES	Sm TGR block	FMDV inh	Tb PYK inh	RE007 growth inh
O=c1c2ccccc2sn1-c1cccc(Cl)c1	nt	1.7%	7.08µM*	10µM*
COC(=O)C1=C(C)N(Cc2ccccc2)C(=S)N[C@H]1c1ccc(Br)cc1	12.7%	-17.5%	-0.6%	-5.4%
COc1ccc(C(=O)NC(=S)NCc2ccco2)cc1Br	50.1µM*	-19.5%	9.1%	-26.6%
Cc1ccc(NC(=O)c2ccccc2Cl)cc1-n1cnnn1	-0.4%	9.8%	0.6%	-18.7%
CCN(C(=O)Cn1c(=O)n(Cc2ccccc2)c(=O)c2c1c1cc(OC)ccc1n2C)c1ccccc1	0.5%	2.1%	0.3%	nt
CC(=NCCN1CCOCC1)c1c(O)n(-c2ccccc2C)c(=O)[nH]c1=O	-24.2%	11.6%	-10.9%	12.9%
O=C(CC1C(=O)NCCN1Cc1cccc(Oc2ccccc2)c1)NCC1CCOCC1 (stereo not drawn)	nt	5.1%	-19.2%	-6.8%
Cc1ccc(NC(=O)CCS(=O)(=O)c2ccc(Br)cc2)nc1	15.8µM*	-13.9%	?	-14.6%
COc1ccccc1OCc1ccc(C(=O)NCc2ccco2)o1	39.8µM*	6.1%	-5.2%	-11.9%
C=CCOc1ccc(C(=O)Nc2ccccc2C(=O)NCc2cccnc2)cc1	39.8µM*	6.6%	2.2%	-23.1%
COC(=O)CCCC1=CC2=C(c3ccccc3)C(=O)C(C)(OC(=O)C3CCCC3)C(=O)C2=CN1Cc1ccco1 (stereo not drawn)	22.4µM*	-7.9%	-3.5%	-0.3%
Cc1ccc(-n2nc(C(=O)NCc3ccc(F)cc3Cl)c3c4ccccc4n(C)c3c2=O)cc1	-2.5%	?	3.6%	nt
COc1ccc(-c2cc(C3CCN(c4ccc(C(C)=O)cc4[N+](=O)[O-])CC3)[nH]n2)cc1	12.1%	17.8µM*	?	2.5%
COC(=O)c1cc(C(=O)OC)n(Cc2ccc(F)cc2)c1C	1.8%	-17.9%	-2.9%	-8.0%
COc1ccc(NC(=O)C2C3C=CC(C3)C2C(=O)O)cc1 (stereo not drawn)	-16.9%	-23.0%	1.5%	-0.9%
O=C(O)Cn1ncc2ccccc2c1=O	15.3%	3.4%	-3.0%	-3.6%
O=C1CC(N2CCN(c3ccccn3)CC2)C(=O)N1CC(c1ccccc1)c1ccccc1 (stereo not drawn)	7.08µM*	?	-7.5%	44.4%
CCOC(=O)c1ccc(NS(=O)(=O)c2ccc3c(c2)OCCO3)cc1	1.6%	-4.0%	-4.4%	nt
CCCOc1ccc(/C=C/c2[nH]c(=O)[nH]c(=O)c2[N+](=O)[O-])cc1OCC	-0.2%	?	-2.1%	16.7%
CC(=O)N(C1=C(Cl)C(=O)c2ccccc2C1=O)C1CCCCC1	0.112µM*	?	0.891µM*	6.31µM*
CC(=O)OCC1(C)CN(c2ccccc2)NC1=O (stereo not drawn)	7.94µM*	7.2%	-9.8%	0.6%
O=C(NCc1cccnc1)c1ccccc1NS(=O)(=O)c1ccc(F)cc1	-0.5%	-16.1%	8.8%	-3.5%
CCc1ccc2ncc3c(-c4ccccc4)nn(-c4ccccc4)c3c2c1	-4.8%	-29.2%	5.6%	nt
Cc1noc2ncnc(Sc3ccc(Cl)cc3)c12	?	?	2.7%	?
COc1ccc(CC(=O)Nc2sc3c(c2C#N)CC(C)(C)NC3(C)C)cc1OC	89.1µM*	?	2.2%	1.8%
SMILES	Sm TGR block	FMDV inh	Tb PYK inh	RE007 growth inh
Cc1ccc(CS(=O)Cc2ccc(C(=O)NC3CCC(C)CC3)o2)cc1 (stereo not drawn)	?	5.0%	-1.6%	2.8%
Cc1ccc(C)c(CN2C(=O)c3ccccc3S(=O)(=O)c3ccc(C(=O)N4CCc5ccccc54)cc32)c1	-4.7%	12.7%	-12.0%	nt
CN(C)c1ccc(C(C(=O)NC2CCCC2)N(Cc2cccnc2)C(=O)c2snc(C(N)=O)c2N)cc1 (stereo not drawn)	7.0%	-12.4%	-5.9%	?
O=C1CC(SCc2nc3ccccc3[nH]2)C(=O)N1c1cccc(Cl)c1 (stereo not drawn)	?	3.4%	-1.2%	28.2µM*
O=C(NCc1ccco1)/C(=C\c1ccco1)NC(=O)c1ccco1	8.91µM*	-11.0%	-2.4%	-13.0%
COc1ccc(C(=O)/C=C2/C(=O)Nc3ccccc32)c(OC)c1	-12.0%	?	-9.0%	6.1%
CCOC(=O)C1CCN(C(c2ccc(SC)cc2)c2c(O)cc(C)n(Cc3ccco3)c2=O)CC1 (stereo not drawn)	5.01µM*	-28.4%	-6.8%	nt
CC(=O)c1cccc(-n2c(CCC(=O)O)ccc2-c2ccc(C)cc2)c1	31.6µM*	-8.3%	-12.2%	-8.6%
CC(C)c1nc(N2CCN(C(=O)c3ccco3)CC2)c2c3c(sc2n1)CCCC3	28.2µM*	nt	2.2%	7.5%
O=C(CCNc1cccc(Cl)c1)c1ccco1	11.2µM*	25.8%	0.1%	-29.8%
CO[C@H]1[C@H](NC(=O)c2ccco2)c2ccccc2C12CCN(Cc1cnn(-c3ccccc3)c1)CC2	nt	16.8%	nt	nt
O=C(c1ccc(CS(=O)c2ccccc2Cl)o1)N1CCCCCC1 (stereo not drawn)	39.8µM*	-1.9%	-5.3%	-2.8%
Cc1ccc(CN2CCNC(=O)C2CC(=O)NCCCn2ncc3ccccc32)o1 (stereo not drawn)	25.1µM*	3.8%	-2.2%	-0.5%
COc1ccc(CC(=O)Nc2cccc(-c3nnc(-c4ccccc4)o3)c2)cc1OC	4.5%	nt	0.4%	4.6%
C=CCOc1ccccc1CNc1ccc2c(c1)OCCO2	?	17.8µM*	-9.6%	-4.0%
Cc1nc(N/N=C/c2ccccn2)sc1C	-8.0%	-29.9%	?	15.8µM*
O=C1CC(Sc2nnnn2-c2ccccc2)C(=O)N1c1cccc(Cl)c1 (stereo not drawn)	2.82µM*	-7.0%	?	7.08µM*
O=C(NCc1ccco1)c1ccc2[nH]c(=O)c(=O)[nH]c2c1	-31.5%	?	-0.1%	1.4%
CCC1(c2cccc(Cl)c2)NC(=O)N(Cc2cc(C(=O)OC)c(C)o2)C1=O (stereo not drawn)	25.0%	28.2µM*	-10.0%	4.9%
Cc1ccccc1C(=O)Nc1ccc(C(=O)OCc2cc(=O)n3nc(C4CC4)sc3n2)cc1	-1.5%	12.6µM*	1.0%	nt
Cc1nnnn1/C(=C\c1ccccc1)C(=O)OCC(=O)NC(C)(C)C	-9.6%	17.8µM*	3.9%	-12.0%
COc1ccc(C(C)=O)c(Oc2nc(CN3CCOCC3)nc3scc(-c4cccs4)c23)c1	-15.5%	-18.9%	11.1%	-1.6%
Cc1[nH]c(=O)[nH]c(=O)c1/C=N/NC(=O)[C@H](C)N	50.1µM*	-13.9%	-3.7%	-5.4%
